Screening results: PubChem, several laboratories
Peg3 prom inh: Peg3 promoter-driven luciferase inhibitors, primary screen, cell-based, HeLa, luciferase luminescence. AID 588405, 2011. HeLa PEG-Prom luciferase reporter, overnight. 360,000 tested, 1.7% active. inhibition, % at 20 µM;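 active = inhibition of at least 50% at 20 µM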
ABHD5 PLIN5 PPI: ABHD5-PLIN5 interaction inhibitors, primary screen, cell lysate, split luciferase complementation, luminescence. AID 602281, 2012. Split G. princeps luciferase complementation, 4 h. inhibition, % at 4 µM. 360,000 tested, 0.78% active;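 active = inhibition above the mean inhibition across every tested compound plus 3 SD, cut at about 22% in these data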;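 note: 0% = DMSO only wells and the 100% control is not disclosed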
Target sequence (Q00G26 whole entry, looked up): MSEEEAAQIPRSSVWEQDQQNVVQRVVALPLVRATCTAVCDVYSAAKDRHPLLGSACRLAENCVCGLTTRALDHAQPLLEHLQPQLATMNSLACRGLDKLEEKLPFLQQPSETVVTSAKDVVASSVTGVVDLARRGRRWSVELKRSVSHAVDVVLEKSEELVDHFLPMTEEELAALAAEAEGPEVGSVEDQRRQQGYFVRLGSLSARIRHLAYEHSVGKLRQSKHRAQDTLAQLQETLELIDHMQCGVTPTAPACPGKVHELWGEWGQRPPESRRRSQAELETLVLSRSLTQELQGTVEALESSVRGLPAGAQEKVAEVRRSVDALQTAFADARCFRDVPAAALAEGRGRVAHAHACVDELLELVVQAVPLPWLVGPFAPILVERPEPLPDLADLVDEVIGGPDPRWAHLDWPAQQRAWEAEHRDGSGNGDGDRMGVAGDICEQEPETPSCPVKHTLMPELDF
Target sequence (Q8WTS1 whole entry, looked up): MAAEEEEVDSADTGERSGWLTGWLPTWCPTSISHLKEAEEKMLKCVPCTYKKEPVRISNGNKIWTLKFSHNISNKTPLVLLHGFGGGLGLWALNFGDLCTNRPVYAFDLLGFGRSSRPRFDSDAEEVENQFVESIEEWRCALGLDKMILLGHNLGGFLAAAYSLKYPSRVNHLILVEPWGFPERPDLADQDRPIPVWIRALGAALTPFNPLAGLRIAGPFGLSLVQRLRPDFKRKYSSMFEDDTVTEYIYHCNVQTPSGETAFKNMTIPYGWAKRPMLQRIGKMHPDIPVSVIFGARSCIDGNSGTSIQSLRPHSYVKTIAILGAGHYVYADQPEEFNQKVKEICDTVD
Mdm2 MdmX PPI: inhibitors of human Mdm2-MdmX association, primary screen, cell-based, luminescence, split luciferase, SaOS-2, uHTS; 330,000 tested, 3% active; Protein Mdm4 (Homo sapiens) + E3 ubiquitin-protein ligase Mdm2 (Homo sapiens), …; SaOS-2 split-luciferase Mdm2/MdmX complementation; inhibition, % at 8 µM; AID 485346, 2010;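 active = inhibition of at least 50% at 8 µM in the primary screen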
HIF-2a inh: HIF-2a reporter inhibitors, primary screen, luminescence, 786-0 RCC cells. inhibition, % at 18.8 µM. 360,000 tested, 0.72% active. AID 624352, 2012. 786-0 RCC cells HIF-2a reporter, luciferase luminescence, overnight;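 active = inhibition of the luminescence signal of 40% or more relative to plate controls, in a single-dose primary screen at 18.75 µM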
CF NFkB block: inhibitors of PAF-induced NF-kB signaling, primary screen, cell-based, GFP fluorescence, uHTS | KKLEB NF-kB-GFP reporter, GFP fluorescence overnight | inhibition, % at 5 µM | 360,000 tested, 0.86% active;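 active = at least 50% inhibition at 5 µM, scaled per plate between neutral and stimulator controls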;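 note: PAF is a Pseudomonas aeruginosa culture filtrate used as stimulus; plate controls were PAF-stimulated DMSO wells for no effect and unstimulated DMSO wells for full effect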
KKLEB tox: cytotoxicity in KKLEB CF airway cells, primary screen, cytotoxicity control for CF NF-kB inhibitor project, cell-based, uHTS, fluorescence assay plates. KKLEB CF airway cells viability, ATPlite luminescence, overnight; hits give low values; cells stimulated with P. aeruginosa culture filtrate. activity change (cytotoxicity), % at 5 µM. 360,000 tested, 0.36% active. AID 602141, 2011;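 active = corrected activity change at or below -50% at 5 µM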
Mdm2 MdmX conf: Mdm2-MdmX complex disruptors, retested hits, confirmation, luminescence, single concentration; 10,000 tested, 55% active; Mdm2-MdmX binding, luminescent assay; inhibition, % at 8 µM; shares compounds with Mdm2 MdmX PPI; in the data active = inhibition above about 40%
FLuc counter: full-length luciferase signal inhibition, confirmation, counter-screen for Mdm2/MdmX interaction inhibitor project, cell-based, single concentration, SaOS-2. shares compounds with Mdm2 MdmX PPI. SaOS-2 full-length luciferase counterscreen, luminescence. inhibition, % at 8 µM. 6,200 tested, 77% active. AID 504607, 2011;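 active = mean inhibition at 8 µM reaching about 37%, which flags the compound as non-specific, limit read from the data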;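 note: p53-null SaOS-2 cells with luciferase driven by a doxycycline-inducible promoter; compound on cells about two nights before reading with doxycycline added after day one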
Numbers without * were called inactive. In the library only some 4.6% were active in any assay of this set; here they are far more common.

How did CCCNC(=O)C1(C)CCN(C(=O)c2cc(C(C)(C)C)nn2C)C1 (stereo not drawn) do in these assays?
Peg3 prom inh: 8.1; ABHD5 PLIN5 PPI: 0.4; HIF-2a inh: 6.2; CF NFkB block: 3.6; KKLEB tox: 5.9

What do the screens show for `COc1ccc(/C=C/C(=O)CCC(=O)O)cc1`?
Peg3 prom inh: -87.7; ABHD5 PLIN5 PPI: -2.8; Mdm2 MdmX PPI: 5.1; HIF-2a inh: -40.5; CF NFkB block: 8.4; KKLEB tox: -1.2

Results for COc1cnc(-c2ccccn2)nc1NC(C)C ?
Peg3 prom inh: 35.9; ABHD5 PLIN5 PPI: 1.8; Mdm2 MdmX PPI: 79.2*; HIF-2a inh: -12.2; CF NFkB block: -3.0; KKLEB tox: -19.1; Mdm2 MdmX conf: 87.4*; FLuc counter: 48.3*

Results for COc1ccc(/C=N/NC(=O)CC#N)cc1Oc1nc(Cl)ncc1F ?
Peg3 prom inh: -1.6; ABHD5 PLIN5 PPI: -0.5; Mdm2 MdmX PPI: 9.2; HIF-2a inh: 4.1; CF NFkB block: 15.6; KKLEB tox: -11.6

What do the screens show for `COc1ccc(-c2cc3c(=O)n(CC(=O)NC4CCN(Cc5ccccc5)CC4)ncn3n2)cc1`?
Peg3 prom inh: -11.0; ABHD5 PLIN5 PPI: -0.3; Mdm2 MdmX PPI: 69.4*; HIF-2a inh: -71.7; CF NFkB block: -17.4; KKLEB tox: 7.2; Mdm2 MdmX conf: 12.6

Results for C=CCC[C@@H](Cc1ccc(F)cc1)C(=O)OC[C@@H](Cc1c[nH]c2ccccc12)NC(=O)[C@@H](CC=C)CC(=O)N(CCO)Cc1ccccc1 ?
Peg3 prom inh: 37.9; ABHD5 PLIN5 PPI: 2.9; Mdm2 MdmX PPI: 93.3*; HIF-2a inh: -1.2; CF NFkB block: 16.4; KKLEB tox: 7.6; Mdm2 MdmX conf: 26.9

How did CN1CCN(c2ncnc3c2cnn3-c2ccc(Cl)cc2)CC1 do in these assays?
Peg3 prom inh: -55.6; ABHD5 PLIN5 PPI: 8.1; Mdm2 MdmX PPI: 51.2*; HIF-2a inh: -35.2; CF NFkB block: -3.8; KKLEB tox: -9.1; Mdm2 MdmX conf: 60.5*; FLuc counter: active

What do the screens show for `C#CCOCCOCCOCCNc1nc(N2CCN(C(=O)CCCCCCCCCCNC(=O)[C@H](CO)n3cc(CCCSC)nn3)CC2)nc(N2CCN(C(=O)CCCCCCCCCCNC(=O)[C@@H]([C@H](C)O)n3cc(C)nn3)CC2)n1`?
Mdm2 MdmX PPI: 2.9

How did O=[N+]([O-])c1ccc(Cl)cc1Sc1nc2ccccc2o1 do in these assays?
Peg3 prom inh: -46.0; ABHD5 PLIN5 PPI: 4.0; Mdm2 MdmX PPI: 53.8*; HIF-2a inh: 4.3; CF NFkB block: 8.1; KKLEB tox: -21.3; Mdm2 MdmX conf: 16.2

How did CC(C)C(C(=O)NCC1CCCO1)N(Cc1ccccc1)C(=O)CNS(=O)(=O)c1ccccc1 (stereo not drawn) do in these assays?
Peg3 prom inh: 7.2; ABHD5 PLIN5 PPI: 0.4; Mdm2 MdmX PPI: -2.7; HIF-2a inh: 2.3; CF NFkB block: 9.2; KKLEB tox: 1.7

Results for COc1ccc2c(C(=O)CCl)c[nH]c2c1 ?
Peg3 prom inh: 48.1; ABHD5 PLIN5 PPI: 9.1; Mdm2 MdmX PPI: 56.5*; HIF-2a inh: -32.0; CF NFkB block: 73.1*; KKLEB tox: -51.7*; Mdm2 MdmX conf: 52.7*; FLuc counter: 24.1
